Results: PubChem BioAssay (EPA / NIEHS)
Active and inactive are the calls of the source. The calls were made as follows: active = hit-call score of the fitted dose curve at least 0.9, where 1 is the maximum; inactive = score below 0.9.

Columns and labels:
Conditions in all cases: mRNA level, 48 h; actives raise or lower the signal
[1] = read-out: Ezrin (EZR), EZR (gene 7430); assay: LTEA_HepaRG_EZR: Life Technologies and Expression Analysis (LTEA) Assay for Ezrin (EZR) using HepaRG (AID 2283491)
In short: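 EZR transcript levels came from Fluidigm qRT-PCR and were normalized to three housekeeping genes after 48 h chemical exposure of HepaRG cells. Dosing used an 8-point half-log series with a 100 uM top concentration in 0.5% DMSO, tested in duplicate; both directions were fitted versus vehicle.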

[2] = read-out: Cytochrome P450 3A7 (Homo sapiens) (UniProt P24462); assay: LTEA_HepaRG_CYP3A7: Life Technologies and Expression Analysis (LTEA) Assay for CYP3A7 using HepaRG (AID 2283492)
In short: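 qRT-PCR of CYP3A7 in HepaRG lysates after 48 h treatment; concentration-response (8 points, max 100 uM) analysed bidirectionally relative to 0.5% DMSO controls.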

[3] = read-out: CYP3A5 (gene 1577); assay: LTEA_HepaRG_CYP3A5: Life Technologies and Expression Analysis (LTEA) Assay for CYP3A5 using HepaRG (AID 2283493)
In short: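 mRNA levels were quantified by qRT-PCR on Fluidigm arrays and normalized to three housekeeping genes. Differentiated HepaRG cells received 48 h exposure (top 100 uM, half-log steps, 0.5% DMSO vehicle, duplicate); bidirectional fitting versus DMSO.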

[4] = read-out: Cytochrome P450 4A22 (Homo sapiens) (UniProt Q5TCH4); assay: LTEA_HepaRG_CYP4A22: Life Technologies and Expression Analysis (LTEA) Assay for Cytochrome P450 4A22 (CYP4A22) using HepaRG (AID 2283495)
In short: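 Concentration-response (8 points, max 100 uM, 0.5% DMSO) in human HepaRG liver cells after 48 h exposure. CYP4A22 mRNA by TaqMan qRT-PCR with housekeeping-gene normalization.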

[5] = read-out: Cytochrome P450 7A1 (Homo sapiens) (UniProt P22680); assay: LTEA_HepaRG_CYP7A1: Life Technologies and Expression Analysis (LTEA) Assay for Cytochrome P450 7A1 (CYP7A1) using HepaRG (AID 2283496)
In short: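 HepaRG, 48 h exposure, 8-pt half-log series from 100 uM, 0.5% DMSO vehicle, duplicates. Readout: TaqMan qRT-PCR mRNA vs three housekeeping genes; bidirectional curve fit against DMSO baseline.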

[6] = read-out: Glutathione S-Transferase (GSTA2), GSTA2 (gene 2939); assay: LTEA_HepaRG_GSTA2: Life Technologies and Expression Analysis (LTEA) Assay for Glutathione S-Transferase (GSTA2) using HepaRG (AID 2283497)
In short: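 Oxidative-stress marker GSTA2 is quantified by TaqMan qRT-PCR in HepaRG cultures treated 48 h across an eight-point range to 100 uM. Expression is normalized to endogenous controls and compared with 0.5% DMSO vehicle.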

[7] = read-out: Glutamate-cysteine ligase catalytic (GCLC), GCLC (gene 2729); assay: LTEA_HepaRG_GCLC: Life Technologies and Expression Analysis (LTEA) Assay for Glutamate-cysteine ligase catalytic (GCLC) using HepaRG (AID 2283498)
In short: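 Oxidative-stress marker GCLC is measured as mRNA change in human HepaRG liver cells after 48 h chemical treatment in 0.5% DMSO, eight concentrations from 100 uM. Activity is fitted bidirectionally against vehicle.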

[8] = read-out: growth arrest and DNA damage 45 (GADD45G), GADD45G (gene 10912); assay: LTEA_HepaRG_GADD45G: Life Technologies and Expression Analysis (LTEA) Assay for growth arrest and DNA damage 45 (GADD45G) using HepaRG (AID 2283499)
In short: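 Concentration-response in HepaRG: 48 h dosing, 0.5% DMSO, highest level 100 uM. GADD45G expression by qRT-PCR, normalised to endogenous controls; bidirectional fit to DMSO.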

[9] = read-out: Glutamate-cysteine ligase regulatory (GCLM), GCLM (gene 2730); assay: LTEA_HepaRG_GCLM: Life Technologies and Expression Analysis (LTEA) Assay for Glutamate-cysteine ligase regulatory (GCLM) using HepaRG (AID 2283500)
In short: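 GCLM expression quantified by qRT-PCR, normalized to three housekeeping genes, after 48 h chemical treatment of HepaRG cells in duplicate at 8 concentrations (top 100 uM, half-log steps, 0.5% DMSO). Changes fitted both directions against vehicle.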

[10] = read-out: Glutathione S-transferase M3 (GSTM3), GSTM3 (gene 2947); assay: LTEA_HepaRG_GSTM3: Life Technologies and Expression Analysis (LTEA) Assay for Glutathione S-transferase M3 (GSTM3) using HepaRG (AID 2283501)
In short: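 Expression of GSTM3 is determined by qRT-PCR in human liver HepaRG cells treated 48 h with an 8-point half-log range from 100 uM in 0.5% DMSO.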

[11] = read-out: Heat shock 70 kDa protein 1 (HSPA1A), gene 3303; assay: LTEA_HepaRG_HSPA1A: Life Technologies and Expression Analysis (LTEA) Assay for Heat shock 70 kDa protein 1 (HSPA1A) using HepaRG (AID 2283502)
In short: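 HSPA1A expression measured by qRT-PCR with ACTB/GAPDH/POLR2A normalization; curves fitted in both directions relative to DMSO vehicle. Exposure: 48 h in HepaRG cells, duplicate 8-point half-log series from 100 uM, 0.5% DMSO, serum-free induction medium.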

[12] = read-out: Hypoxia-inducible factor 1-alpha (Homo sapiens) (UniProt Q16665); assay: LTEA_HepaRG_HIF1A: Life Technologies and Expression Analysis (LTEA) Assay for Hypoxia-inducible factor 1 (HIF1A) Trancription factor using HepaRG (AID 2283503)
In short: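 HIF1A transcript level read by qRT-PCR (ACTB, GAPDH, POLR2A normalization) after 48 h chemical exposure of HepaRG cultures. Eight half-log concentrations, top 100 uM, 0.5% DMSO vehicle, duplicates; bidirectional curve fit against DMSO baseline.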

[13] = read-out: 3-Hydroxy-3-Methylglutaryl-CoA Synthase 2 (HMGCS2), HMGCS2 (gene 3158); assay: LTEA_HepaRG_HMGCS2: Life Technologies and Expression Analysis (LTEA) Assay for 3-Hydroxy-3-Methylglutaryl-CoA Synthase 2 (HMGCS2) using HepaRG (AID 2283504)
In short: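 This steatosis marker was read as HMGCS2 mRNA change in HepaRG cells treated 48 h with up to 100 uM chemical. Normalisation used housekeeping genes; activity in either direction was fitted relative to 0.5% DMSO vehicle.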

[14] = read-out: HGF (gene 3082); assay: LTEA_HepaRG_HGF: Life Technologies and Expression Analysis (LTEA) Assay for Hepatocyte Growth Facto (HGF) using HepaRG (AID 2283505)
In short: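 Using HepaRG monolayers kept in 0.5% DMSO, chemicals were tested in duplicate over eight half-log concentrations from 100 uM for 48 h. Endpoint: HGF mRNA change relative to DMSO, normalized to ACTB/GAPDH/POLR2A.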

[15] = read-out: Insulin Like Growth Factor 1 (IGF1), IGF1 (gene 3479); assay: LTEA_HepaRG_IGF1: Life Technologies and Expression Analysis (LTEA) Assay for Insulin Like Growth Factor 1 (IGF1) using HepaRG (AID 2283506)
In short: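 Expression measured by TaqMan qRT-PCR on a Fluidigm array, with three housekeeping genes for normalisation, after 48 h treatment of HepaRG cells. Top concentration 100 uM with half-log steps, 0.5% DMSO vehicle, bidirectional fit.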

[16] = read-out: Intercellular Adhesion Molecule 1 (ICAM1), ICAM1 (gene 3383); assay: LTEA_HepaRG_ICAM1: Life Technologies and Expression Analysis (LTEA) Assay for Intercellular Adhesion Molecule 1 (ICAM1) using HepaRG (AID 2283507)
In short: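 Using the human liver line HepaRG, compounds are tested in duplicate over 48 h at concentrations up to 100 uM. Expression is determined by TaqMan qRT-PCR, normalized to endogenous controls, and analysed relative to 0.5% DMSO vehicle.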

[17] = read-out: Insulin-like growth factor-binding protein 1 (IGFBP1), IGFBP1 (gene 3484); assay: LTEA_HepaRG_IGFBP1: Life Technologies and Expression Analysis (LTEA) Assay for Insulin-like growth factor-binding protein 1 (IGFBP1) using HepaRG (AID 2283508)
In short: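 HepaRG, 48 h, 8 conc. (max 100 uM, half-log), duplicates, 0.5% DMSO. Readout: TaqMan qRT-PCR, ACTB/GAPDH/POLR2A normalisation. Fit: bidirectional vs DMSO.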

[18] = read-out: Interleukin 6 (IL6), IL6 (gene 3569); assay: LTEA_HepaRG_IL6: Life Technologies and Expression Analysis (LTEA) Assay for Interleukin 6 (IL6) using HepaRG (AID 2283509)
In short: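 Changes in IL6 mRNA, up or down relative to 0.5% DMSO controls, were derived from concentration-response curves in human HepaRG cells treated for 48 h at up to 100 uM, with ACTB, GAPDH and POLR2A as normalizers.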

[19] = read-out: Interleukin 6 Receptor (IL6R), IL6R (gene 3570); assay: LTEA_HepaRG_IL6R: Life Technologies and Expression Analysis (LTEA) Assay for Interleukin 6 Receptor (IL6R) using HepaRG (AID 2283510)
In short: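 IL6R transcript level by qRT-PCR after 48 h chemical exposure (8-point, half-log, max 100 uM, 0.5% DMSO vehicle) of HepaRG cells in serum-free induction medium. Normalized to three housekeeping genes; curves fitted in both directions relative to DMSO.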

[20] = read-out: Fatty Acid-Binding Protein 1 (FABP1), FABP1 (gene 2168); assay: LTEA_HepaRG_FABP1: Life Technologies and Expression Analysis (LTEA) Assay for Fatty Acid-Binding Protein 1 (FABP1) using HepaRG (AID 2283494)
In short: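 Values reflect bidirectional concentration-response fitting of FABP1 mRNA change against 0.5% DMSO controls. Human HepaRG cultures received eight half-log doses (top 100 uM) for 48 h; expression quantified by TaqMan qRT-PCR with housekeeping-gene normalization.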

Measured: AC50

Sequence of Hypoxia-inducible factor 1-alpha (Homo sapiens) (Q16665 whole entry, looked up): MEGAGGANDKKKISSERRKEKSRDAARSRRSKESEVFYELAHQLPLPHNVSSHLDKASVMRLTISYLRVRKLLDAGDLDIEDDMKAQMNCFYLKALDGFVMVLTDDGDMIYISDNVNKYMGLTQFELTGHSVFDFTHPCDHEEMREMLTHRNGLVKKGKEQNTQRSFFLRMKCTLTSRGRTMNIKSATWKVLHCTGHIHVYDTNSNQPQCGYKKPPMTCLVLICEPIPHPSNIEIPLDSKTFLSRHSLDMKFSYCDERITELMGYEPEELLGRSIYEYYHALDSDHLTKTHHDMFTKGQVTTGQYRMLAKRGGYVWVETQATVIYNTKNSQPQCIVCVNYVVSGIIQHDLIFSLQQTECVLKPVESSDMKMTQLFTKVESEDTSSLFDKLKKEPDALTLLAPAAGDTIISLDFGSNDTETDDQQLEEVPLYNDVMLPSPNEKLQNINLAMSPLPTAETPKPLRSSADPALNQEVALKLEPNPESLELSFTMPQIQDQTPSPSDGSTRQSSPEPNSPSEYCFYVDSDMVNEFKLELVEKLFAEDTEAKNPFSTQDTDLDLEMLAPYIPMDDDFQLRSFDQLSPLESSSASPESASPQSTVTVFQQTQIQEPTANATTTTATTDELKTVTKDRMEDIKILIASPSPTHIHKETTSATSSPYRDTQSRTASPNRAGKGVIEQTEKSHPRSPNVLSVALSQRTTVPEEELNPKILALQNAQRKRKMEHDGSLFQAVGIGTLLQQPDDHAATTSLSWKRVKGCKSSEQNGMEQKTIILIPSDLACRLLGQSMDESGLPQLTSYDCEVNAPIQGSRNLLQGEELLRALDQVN
Sequence of Cytochrome P450 3A7 (Homo sapiens) (P24462 whole entry, looked up): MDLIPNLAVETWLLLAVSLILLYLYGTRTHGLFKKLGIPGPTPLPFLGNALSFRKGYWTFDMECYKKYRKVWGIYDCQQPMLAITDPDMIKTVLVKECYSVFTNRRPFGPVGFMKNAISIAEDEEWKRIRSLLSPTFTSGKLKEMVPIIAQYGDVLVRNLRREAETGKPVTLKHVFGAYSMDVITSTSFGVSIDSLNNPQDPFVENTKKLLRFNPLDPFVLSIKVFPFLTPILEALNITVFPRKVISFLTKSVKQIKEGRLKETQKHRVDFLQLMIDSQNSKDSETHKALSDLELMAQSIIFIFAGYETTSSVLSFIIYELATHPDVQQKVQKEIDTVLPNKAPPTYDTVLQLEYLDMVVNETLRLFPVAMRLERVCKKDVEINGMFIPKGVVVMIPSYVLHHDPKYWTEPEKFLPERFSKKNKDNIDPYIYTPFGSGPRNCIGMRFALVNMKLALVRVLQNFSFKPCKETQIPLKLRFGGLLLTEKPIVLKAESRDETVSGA

CCOc1ccc(C(C)(C)COCc2cccc(Oc3ccccc3)c2)cc1
active: [2] 1.64 µM | [5] 26.8 µM | [15] 12.4 µM
not listed: [20]
inactive: all other assays above

CC(C)(C)OOC(C)(C)C
not listed: [20]
inactive: all other assays above

CCNc1nc(Cl)nc(NC(C)(C)C)n1
active: [4] 11 µM | [15] 13.1 µM
not listed: [20]
inactive: all other assays above

CCCCc1ccccc1
not listed: [20]
inactive: all other assays above

CCOC(=O)c1ccccc1C(=O)OCC
not listed: [20]
inactive: all other assays above

CCOS(=O)(=O)OCC
not listed: [20]
inactive: all other assays above

ClC(Cl)c1ccccc1
inactive: all assays above

c1nc[nH]n1
active: [10] 12.6 µM | [16] 0.112 µM
not listed: [20]
inactive: all other assays above

ClC(Cl)(Cl)c1ccccc1
not listed: [20]
inactive: all other assays above

[N-]=[N+]=[N-]
active: [1] 50 µM | [4] 50 µM | [6] 79.3 µM | [8] 78.1 µM | [9] 95 µM | [13] 77 µM | [15] 68.6 µM | [17] 86.4 µM | [18] 93.6 µM
not listed: [20]
inactive: all other assays above

Cc1cccc(N)c1
not listed: [4] | [5]
inactive: all other assays above

Nc1ccc(Cl)cc1
not listed: [20]
inactive: all other assays above

CSC(C)(C)C=NO
not listed: [19] | [20]
inactive: all other assays above

CC(Cc1ccc(OCC(=O)O)cc1)NCC(O)c1csc(C(F)(F)F)n1 (centres undefined)
not listed: [20]
inactive: all other assays above

CC(Cl)(Cl)C(=O)O
not listed: [20]
inactive: all other assays above

Cc1ccc([N+](=O)[O-])cc1C
not listed: [20]
inactive: all other assays above

Nc1ccc2ccccc2c1
active: [20] 18.9 µM
inactive: all other assays above

ClC1=C(Cl)C2(Cl)C3C(Cl)C(Cl)CC3C1(Cl)C2(Cl)Cl (centres undefined)
active: [4] 26.2 µM | [5] 10.4 µM | [9] 50 µM | [12] 4.98 µM | [13] 31.7 µM | [15] 23.5 µM
not listed: [20]
inactive: all other assays above

CCN(CC)c1ccccc1
not listed: [20]
inactive: all other assays above

CCCCCCCc1ccc(O)cc1
not listed: [20]
inactive: all other assays above

CCCN(CCC)c1c([N+](=O)[O-])cc(C(C)C)cc1[N+](=O)[O-]
active: [5] 50 µM | [9] 9.92 µM | [10] 3.04 µM | [11] 16.7 µM | [15] 71.1 µM
not listed: [20]
inactive: all other assays above
